According to PubChem BioAssay (NCATS):
Values joined by “and” are separate entries in the source; they are usually repeats but may differ in a detail not shown here. Identical values can stand only once. Inconclusive results are not listed. Values without a mark were called inactive. Active and inactive are the calls of the source. Calls follow the shape of the dose curve; as a rule, active = well fitted activation curve with a large enough effect; inconclusive = small, poorly fitted or top-dose-only effect; inactive = no such curve, though single readings can be large or run the other way.

The compounds below were run against Cellular tumor antigen p53 (Homo sapiens) (UniProt P04637) (assay: Primary qHTS for small molecule compounds that upregulate eGFP-tagged delta133p53alpha (in N-terminal) cells. (AID 2060322; also: nearly all actives have a fitted effect of over 75% in size;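 as to activation: series mostly up to about 56 µM; 0% = DMSO vehicle and 100% = reference activator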)). Details: NCI-H358 eGFP-delta133p53alpha fluorescence, 24 h; activation: active compounds read high.
Chain of Cellular tumor antigen p53 (Homo sapiens) (P04637 whole entry, looked up): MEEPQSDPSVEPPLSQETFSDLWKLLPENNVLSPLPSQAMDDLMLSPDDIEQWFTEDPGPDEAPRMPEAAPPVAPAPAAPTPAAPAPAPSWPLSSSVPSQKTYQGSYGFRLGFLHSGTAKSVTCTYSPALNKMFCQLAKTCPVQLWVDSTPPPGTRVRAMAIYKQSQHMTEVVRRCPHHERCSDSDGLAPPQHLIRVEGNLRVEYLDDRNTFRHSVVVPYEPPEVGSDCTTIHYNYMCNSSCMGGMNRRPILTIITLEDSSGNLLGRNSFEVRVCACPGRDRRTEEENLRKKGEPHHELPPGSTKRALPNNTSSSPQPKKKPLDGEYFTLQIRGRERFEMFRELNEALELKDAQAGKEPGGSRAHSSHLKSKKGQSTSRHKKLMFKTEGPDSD
Summary of the method: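 NCI-H358 cells pre-induced 24 h with 10 ng/ml doxycycline to express N-terminal eGFP-delta133p53alpha, then dosed 24 h at 37C without doxycycline; fixed, Hoechst-stained, GFP intensity by laser scanning cytometry, normalized to DMSO (0%) and 57.5 uM 5-azacytidine (100%).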
Potency is read from the fitted curve at half-maximal effect.

| Compound | Potency | activation |
| --- | --- | --- |
| O=C1c2ccccc2-[n+]2ccc3c([nH]c4ccccc43)c21 | 15.3 µM (active) | – |
| Cc1cc([C@@H](C)Nc2ccccc2C(=O)O)c2nc(N3CCOCC3)cc(=O)n2c1 | – | 14.9% |
| Cc1c(C(=O)NN2CCCCC2)nn(-c2ccc(Cl)cc2Cl)c1-c1ccc(Cl)cc1 | – | 8.47% and -3.72% |
| O=C(O)CCC1CCC(c2cc(F)ccc2F)(S(=O)(=O)c2ccc(Cl)cc2)CC1 (stereo not given) | – | 33.4% |
| CCOCC(O)COc1ccc(NC(=O)CC[S+](C)C)cc1 (stereo not given) | – | -1.78% |
| C[C@H](NC(=O)c1sccc1OCc1ccc(Cl)cc1)c1ccccc1 | – | 16.4% |
| Oc1cccc(-c2nc(N3CCOCC3)c3oc4ncccc4c3n2)c1 | – | 27.8% |
| CCOC(=O)[C@H](CCc1ccccc1)N[C@H]1CS[C@H](c2cccs2)CN(CC(=O)O)C1=O | – | -24.3% and -1.2% |
| CC(C)C[C@@H](N)[C@H](O)C(=O)N[C@H](C(=O)N[C@H](C(=O)N[C@@H](CC(=O)O)C(=O)O)C(C)C)C(C)C | – | -3.94% |
| Nc1nc2[nH]cc(CCc3ccc(C(=O)N[C@@H](CCC(=O)O)C(=O)O)cc3)c2c(=O)[nH]1 | – | -41.3% |
| CCC(=O)O[C@]1(C(=O)SCF)[C@H](C)C[C@H]2[C@@H]3C[C@H](F)C4=CC(=O)C=C[C@]4(C)[C@@]3(F)[C@@H](O)C[C@@]21C | – | 17.6% and 0.401% |
| C[C@H](NC(=O)[C@@H](O)c1cc(F)cc(F)c1)C(=O)N[C@@H]1C(=O)N(C)c2ccccc2-c2ccccc21 | – | 10.4% |
| C[C@@H]1C(=O)O[C@H]2CC34[C@H]5C[C@@H](C(C)(C)C)C36[C@H](OC(=O)[C@@H]6O)O[C@@]4(C(=O)O5)[C@]21O (stereo not given in full) | – | 14% |
| CO[C@@H]1[C@@H](OC(N)=O)[C@@H](O)[C@H](Oc2ccc3c(O)c(NC(=O)c4ccc(O)c(CC=C(C)C)c4)c(=O)oc3c2C)OC1(C)C | – | -10.7% and -17.4% |
| Cc1[nH]nc2ccc(-c3cncc(OC[C@@H](N)Cc4ccccc4)c3)cc12 | 21.7 µM (active) | – |
| NC1=N[C@H]2[C@H](CS[C@H]2CCCCC(=O)O)N1 | – | -4.3% |
| Cc1ccsc1C(=CCCN1CCC[C@@H](C(=O)O)C1)c1sccc1C | – | -19.8% |
| Clc1ccc(C(Cn2ccnc2)OCc2ccc(Sc3ccccc3)cc2)c(Cl)c1 (stereo not given) | – | -3.95% and 8.63% |
| OC1CCC(Nc2ncc3nc(Nc4c(F)cc(F)cc4F)n([C@@H]4CCOC4)c3n2)CC1 (stereo not given in full) | – | 52.2% |
| CCOC(=O)[C@@H](N)CCC(=O)N[C@@H](CSCc1ccccc1)C(=O)N[C@@H](C(=O)OCC)c1ccccc1 | – | -1.42% |

| Compound | Potency | activation |
| --- | --- | --- |
| CCOc1cc(N2CCC(O)CC2)ccc1Nc1ncc2c(n1)N(C)c1ccccc1C(=O)N2C | – | 72.4% |
| CC(C)(C)c1cc(C(C)(C)C)c(NC(=O)c2c[nH]c3ccccc3c2=O)cc1O | – | 27.3% |
| CO[C@@H](C(=O)N1Cc2[nH]nc(NC(=O)c3ccc(N4CCN(C)CC4)cc3)c2C1)c1ccccc1 | – | 20.9% |
| Cc1c(C)c2c(c(C)c1O)CCC(C)(COc1ccc(CC3SC(=O)NC3=O)cc1)O2 (stereo not given) | – | -7.34% |
| C[C@H](NC(=O)Cc1cc(F)cc(F)c1)C(=O)N[C@H](C(=O)OC(C)(C)C)c1ccccc1 | – | 11.5% |
| NC(=O)N1CCC(CC(=O)N2CCC([C@H]3c4ncc(Br)cc4CCc4cc(Cl)cc(Br)c43)CC2)CC1 | – | 7.44% |
| CSc1cccc(Nc2ncc3cc(-c4c(Cl)cccc4Cl)c(=O)n(C)c3n2)c1 | – | -0.477% |
| CC(Cc1ccc(O)c(O)c1)(NN)C(=O)O (stereo not given) | – | -5.67% |
| CC(C)C[C@H](NC(=O)CNC(=O)c1cc(Cl)ccc1Cl)B(O)O | 17.2 µM (active) | – |
| Oc1cc2c(cc1O)C1c3ccc(O)c(O)c3OCC1(O)C2 (stereo not given) | – | -7.38% |
| COC(=O)Nc1ccc(-c2nc(N3CCOCC3)c3cnn(C4CCN(C(=O)OC)CC4)c3n2)cc1 | – | 11.3% |
| C=C(C)[C@@H]1CC[C@]2(C)CC[C@]3(C)[C@H](CC[C@@H]4[C@@]5(C)CC[C@H](O)C(C)(C)[C@H]5CC[C@]43C)[C@@H]12 | – | -1.45% |
| Cc1ccc(S(=O)(=O)Nc2nc3ccccc3nc2Nc2ccc3nsnc3c2)cc1 | – | 6.55% |
| Cc1ccc2c(=O)c3cccc(CC(=O)O)c3oc2c1C | – | 16.3% |
| COc1c(C)cnc(Cn2cnc3c(Cl)nc(N)nc32)c1C | – | -17.3% |
| CC1(CN2CCC(n3c(=O)[nH]c4ccccc43)CC2)OCc2ccccc2-n2cccc21 (stereo not given) | – | -25.4% and -3.95% |
| C/C=C/C(=O)N(CC)c1ccccc1C | – | -2.82% |
| Oc1ccc(C2CCN(c3ccnc4ccccc34)CC2)cc1O | – | 25.9% |
| COC(=O)C1=C(C)NC(C)=C(C(=O)OCCN2CCN(C(c3ccccc3)c3ccccc3)CC2)C1c1cccc([N+](=O)[O-])c1 (stereo not given) | – | -17.6% |
| COc1ccc(-c2ccc3c(N4CCOCC4)nc(N4C[C@@H](C)O[C@@H](C)C4)nc3n2)cc1CO | 21.7 µM (active) | – |
